# Paper PMC6602471
# Over roughly 1,300 sequences, “log fluorescence intensity” has its median near 8.9; the highest 2% begin near 13. This is one part of a sample in which the highest values are shown more often than they occur.
# Target: T1, ELK1 (Homo sapiens, UniProt P19419 1-428)
# T1 sequence: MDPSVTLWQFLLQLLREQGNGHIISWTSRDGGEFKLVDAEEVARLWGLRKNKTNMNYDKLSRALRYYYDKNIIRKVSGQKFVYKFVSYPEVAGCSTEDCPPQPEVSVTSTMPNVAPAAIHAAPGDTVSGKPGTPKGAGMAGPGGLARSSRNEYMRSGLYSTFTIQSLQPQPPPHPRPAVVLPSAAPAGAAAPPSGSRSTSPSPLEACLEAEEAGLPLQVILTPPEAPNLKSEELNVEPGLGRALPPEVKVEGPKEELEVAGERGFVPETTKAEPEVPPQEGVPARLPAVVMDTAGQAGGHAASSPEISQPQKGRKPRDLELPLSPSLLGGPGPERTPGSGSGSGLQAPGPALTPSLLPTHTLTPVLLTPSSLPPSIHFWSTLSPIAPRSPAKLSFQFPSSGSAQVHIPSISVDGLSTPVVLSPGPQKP
# Assay: custom PBM; custom protein-binding microarray; buffer, salt, pH and temperature not stated; high values mean tight binding
# Conditions: dsDNA, one strand shown
row,Sequence,binding signal
1,GGAAAAAGGCCCAGGGTAACACCGGAATTGGGCTTAGTCTTGATTCGCTTGACGCTGCTG,9.46 log fluorescence intensity
2,CGGAAGTGACGTAAACGTCGGATATCCGGTTCTTCTGTCTTGATTCGCTTGACGCTGCTG,12.3 log fluorescence intensity
3,CGGAAGTGTCGTAAACGTCGGATATCCGGTTCTACTGTCTTGATTCGCTTGACGCTGCTG,12.4 log fluorescence intensity
4,CGGAAGTGTCGTAAACGTCGGATATCCGGTTCTTCTGTCTTGATTCGCTTGACGCTGCTG,12.4 log fluorescence intensity
5,CTGGGACTTGACCCAAATCTGCCACGTGGGTCGTTTGTCTTGATTCGCTTGACGCTGCTG,9 log fluorescence intensity
6,CGGAACTGTCGTAAACGTCGGATATCCGGTTCTTCTGTCTTGATTCGCTTGACGCTGCTG,12.5 log fluorescence intensity
7,CACAATATTTACAGTAATGTAGCACGCGTAACTCCTGTCTTGATTCGCTTGACGCTGCTG,8.95 log fluorescence intensity
8,CAGCATAGGACTTCTTCCCTGAAGCAAGTGATAACCGTCTTGATTCGCTTGACGCTGCTG,8.97 log fluorescence intensity
9,GCTGATGCGGTGCATACCCCACCGGATGTGACCCCGGTCTTGATTCGCTTGACGCTGCTG,10.2 log fluorescence intensity
10,CGGAAGTGTCGTAAAAGTCGGATATCCGGTTCTTCTGTCTTGATTCGCTTGACGCTGCTG,12.5 log fluorescence intensity
11,TATTAATTTCTGCCCTTATTCGCACGTGCCATAACAGTCTTGATTCGCTTGACGCTGCTG,8.91 log fluorescence intensity
12,CACAATTTTTACAGTAATGTAGCACGCGTAATTCCTGTCTTGATTCGCTTGACGCTGCTG,8.98 log fluorescence intensity
13,CGTAAGTGTCGTAAACGTCGGATATCCGGTTCTTCTGTCTTGATTCGCTTGACGCTGCTG,12.4 log fluorescence intensity
14,GATTAATTTCTGCCCTTATTCGCACGTGCCATACCAGTCTTGATTCGCTTGACGCTGCTG,8.97 log fluorescence intensity
15,TAAAGGGAAGACGGTTGTGGTGGTTCCGGGTATTAAGTCTTGATTCGCTTGACGCTGCTG,11.1 log fluorescence intensity
16,CAGTATAGGACTTCTTCCCTGAAGCAATTGATAACCGTCTTGATTCGCTTGACGCTGCTG,8.93 log fluorescence intensity
17,TAAAGGGAAGGCGGTTGTGGTAGTTCCGGGTATTAAGTCTTGATTCGCTTGACGCTGCTG,11.5 log fluorescence intensity
18,CGGAAGTGTCGCAAACGTCGGATATCCGGTTCTTCTGTCTTGATTCGCTTGACGCTGCTG,12.5 log fluorescence intensity
19,CGGAAGTGGCGTAAACGTCGGATATCCGGTTCTTCTGTCTTGATTCGCTTGACGCTGCTG,12.1 log fluorescence intensity
20,CGGAAGTCTCGTAAACGTCGGATATCCGGTTCTTCTGTCTTGATTCGCTTGACGCTGCTG,12 log fluorescence intensity
21,CGGAAGTGTCGAAAACGTCGGATATCCGGTTCTTCTGTCTTGATTCGCTTGACGCTGCTG,12.4 log fluorescence intensity
22,CTGGGACTTGACCCAACTCTGCCACGTGGGCCGTTTGTCTTGATTCGCTTGACGCTGCTG,9.05 log fluorescence intensity
23,TGTCGGGTAAGGAAATGTAGATCACGTGAATGAAAAGTCTTGATTCGCTTGACGCTGCTG,8.91 log fluorescence intensity
24,CGGAAGTGTCGTAAACGTCGGTTATCCGGTTCTTCTGTCTTGATTCGCTTGACGCTGCTG,10.1 log fluorescence intensity
25,TGGCGGGTAAGGGAATGTAGATCACGTGAATGAAAAGTCTTGATTCGCTTGACGCTGCTG,8.95 log fluorescence intensity
26,CAGCATAGTACTTCTTCCCTGAAGCAATTGATAACCGTCTTGATTCGCTTGACGCTGCTG,8.98 log fluorescence intensity

row,Sequence,binding signal
1,CGGAAGTGTCGTAAACGTCGGATATCCGGTTCTTGTGTCTTGATTCGCTTGACGCTGCTG,12.6 log fluorescence intensity
2,TACTGACTTCTATATGCGAATGCACATGAATAGACCGTCTTGATTCGCTTGACGCTGCTG,8.96 log fluorescence intensity
3,TAAAGGGACGACGGTTGTGGTAGTTCCGGGTATTAAGTCTTGATTCGCTTGACGCTGCTG,11.3 log fluorescence intensity
4,TACTGACTTATATATGCGAATGCACATGATTAGACCGTCTTGATTCGCTTGACGCTGCTG,9 log fluorescence intensity
5,GGAAAAAGGCCCAGGGTTACACCGGAAGTGGGCTTAGTCTTGATTCGCTTGACGCTGCTG,11 log fluorescence intensity
6,GTGTATAGGATCCCATCCCACACACGTGTTAAAATGGTCTTGATTCGCTTGACGCTGCTG,9.07 log fluorescence intensity
7,CGGAAGTGTCGTAAACGTCGGATATCCGCTTCTTCTGTCTTGATTCGCTTGACGCTGCTG,11.5 log fluorescence intensity
8,CGGAAGTGTCGTAAACGTCCGATATCCGGTTCTTCTGTCTTGATTCGCTTGACGCTGCTG,12.3 log fluorescence intensity
9,TCCGGCTACCAGGTCCACCCACTTCAGGCCTTGTAGGTCTTGATTCGCTTGACGCTGCTG,8.9 log fluorescence intensity
10,CAGCATAGGACTTCTTCCCTGAAGCAATTGATAACTGTCTTGATTCGCTTGACGCTGCTG,8.96 log fluorescence intensity
11,CACAGTTTTTACAGTAATGTAGCACGCGTAACTCCTGTCTTGATTCGCTTGACGCTGCTG,8.91 log fluorescence intensity
12,CGGAAGTGTCATAAACGTCGGATATCCGGTTCTTCTGTCTTGATTCGCTTGACGCTGCTG,12.1 log fluorescence intensity
13,CGGAAGTGCCGTAAACGTCGGATATCCGGTTCTTCTGTCTTGATTCGCTTGACGCTGCTG,12.5 log fluorescence intensity
14,TAAAGGGAAGACGCTTGTGGTAGTTCCGGGTATTAAGTCTTGATTCGCTTGACGCTGCTG,11 log fluorescence intensity
15,CTGAAGTGTCGTAAACGTCGGATATCCGGTTCTTCTGTCTTGATTCGCTTGACGCTGCTG,12.3 log fluorescence intensity
16,GGAAAAAGGCCCAGGGTAACACCGGAAGTGGGCGTAGTCTTGATTCGCTTGACGCTGCTG,10.9 log fluorescence intensity
17,CGGAAGTGTCGTAAACGTCGGATATCCGGTTCTTATGTCTTGATTCGCTTGACGCTGCTG,12.4 log fluorescence intensity
18,CGGGGACTTGACCCAACTCTGCCACGTGGGTCGTTTGTCTTGATTCGCTTGACGCTGCTG,8.96 log fluorescence intensity
19,CGGAAATGTCGTAAACGTCGGATATCCGGTTCTTCTGTCTTGATTCGCTTGACGCTGCTG,12.6 log fluorescence intensity
20,CAGCATAGGACTTCTTCCCTGAAGCAGTTGATAACCGTCTTGATTCGCTTGACGCTGCTG,8.98 log fluorescence intensity
21,GTGTATAGGATCCCATCCAACACACGTGTTACAATGGTCTTGATTCGCTTGACGCTGCTG,9.02 log fluorescence intensity
22,CAGCATAGGACTTCTTCCCTGAAGAAATTGATAACCGTCTTGATTCGCTTGACGCTGCTG,8.96 log fluorescence intensity
23,CGGAAGTATCGTAAACGTCGGATATCCGGTTCTTCTGTCTTGATTCGCTTGACGCTGCTG,12 log fluorescence intensity
24,CACAATTTTTACAGTAATTTAGCACGCGTAACTCCTGTCTTGATTCGCTTGACGCTGCTG,8.93 log fluorescence intensity
25,CGGAATTGTCGTAAACGTCGGATATCCGGTTCTTCTGTCTTGATTCGCTTGACGCTGCTG,12.8 log fluorescence intensity
26,TAAGGGGAAGACGGTTGTGGTAGTTCCGGGTATTAAGTCTTGATTCGCTTGACGCTGCTG,11.3 log fluorescence intensity
